Bioassay records as filed in PubChem BioAssay.
This excerpt belongs to a sample that is enriched for hits.
BL2 CD40 inh: CD40 pathway inhibition in BL2 cells | BL2 NF-kB luciferase reporter, CD40L-induced, 4 h | inhibition, % at 10 µM | 0.94% of 83,000 active | AID 1053188;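 active = mean inhibition of at least 50% with a set share of replicates also reaching that level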;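 also: 0% = neutral control wells and 100% = IKK inhibitor VII at 50 µM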
Numbers without * were called inactive; + = active, no number; ! = not active in a repeat; [ ] = remark or other dose.

SMILES | BL2 CD40 inh
C[C@@H]1CN([C@H](C)CO)C(=O)c2cccc(NS(=O)(=O)c3ccc(Cl)cc3)c2O[C@H]1CN(C)Cc1ccc(C(=O)Nc2ccccc2N)cc1 | -37[25 µM]
CC(C)n1cnc2c(NCc3ccccc3O)nc(NCCCO)nc21 | -2[25 µM]
Oc1ccc(CN2CCC(Cc3ccccc3)CC2)c2cccnc12 | 25
COc1ccccc1C(=O)Nc1nc(-c2ccc3c(c2)OCCO3)cs1 | 50*
CN(C)C(=O)c1ccc(-c2ccc(C3[C@@H]4CN(C(=O)C5CCOCC5)C[C@H]3N4)cc2)cc1 (stereo partly drawn) | -5
O=C(C[C@H]1C[C@H]2c3cc(NC(=O)C4CCOCC4)ccc3O[C@H]2[C@H](CO)O1)NCCN1CCCCC1 | -1[25 µM]
NCc1c(O)ccc2ccccc12 | -3
NC(=S)NN=Cc1nccc2c(C(F)(F)C(F)(F)C(F)(F)F)cccc12 | 31
COC1=CC(=O)c2c(ccc3ncnc(N)c23)C1=O | 103*
COc1ccccc1C(=O)Nc1ccc2c(c1)C(=O)N(C)[C@H]1CC[C@H](CC(=O)Nc3cc(F)ccc3F)O[C@@H]1CO2 | 30[25 µM]
C[C@@H]1CCCCO[C@@H](CN(C)C(=O)C2CCCCC2)[C@@H](C)CN([C@H](C)CO)C(=O)c2cc(NS(=O)(=O)c3ccccc3)ccc2O1 | 67*[25 µM]
CCCNC(=O)N1[C@H](CN(C)C(C)=O)[C@@H](c2ccc(C3=CCCC3)cc2)[C@@H]1CO | 6
CN(C)C(=O)c1ccc(-c2ccccc2[C@H]2[C@@H](CO)N(C(=O)C3CCCC3)[C@H]2C#N)cc1 | 0
COc1ccc(C(=O)[C@H]2[C@H]3C(=O)N(c4ccccc4)C(=O)[C@H]3C3C=CC=NN32)cc1 (stereo partly drawn) | -45
CC=Cc1ccc2n(c1=O)C[C@H]1[C@H](CO)[C@@H](C(=O)NCc3ccccc3)[C@@H]2N1S(C)(=O)=O (mixture of isomers) | -1[25 µM]
COc1ccc(N2CCN(C(=O)COc3cccc4ccccc34)CC2)cc1 | -6
Cn1cnc([N+](=O)[O-])c1Cl | 12
Cc1cc(C(=O)COC(=O)c2ccccc2O)c(C)n1Cc1cccs1 | 108*
Cc1cc(=O)oc2cc(OC(C)C(=O)N3CCOCC3)c(Cl)cc12 (stereo not drawn) | 1
COc1ccc(C#Cc2ccc3c(c2)O[C@@H](CN(C)C(=O)CN2CCOCC2)[C@@H](C)CN([C@@H](C)CO)S3(=O)=O)cc1 | -4[25 µM]
O=C(C[C@H]1CC[C@H]2[C@@H](COC[C@H](O)CN2Cc2ccc3c(c2)OCO3)O1)N1CCCCC1 | 1[25 µM]
COc1ccc(NC(=O)CCc2c(C)nc3nc(C)nn3c2C)cc1 | 2
COCCNC(=O)c1ccc(Cl)c(Cl)c1 | 7
COc1cccc(NC(=O)N2CC(=O)N3[C@H](C2)[C@H](c2ccc(C#CCC4CCCC4)cc2)[C@@H]3CO)c1 | 13[25 µM]
CCN(CC(=O)Nc1c(F)cccc1F)C(=O)/C=C/c1ccc2ccccc2n1 | -9
SMILES | BL2 CD40 inh
CCS(=O)(=O)NCC[C@@H]1CC[C@@H](NS(=O)(=O)c2ccccc2C)[C@@H](CO)O1 | -2[25 µM]
C[C@@H]1CCCCO[C@@H](CN(C)Cc2ccc(C(F)(F)F)cc2)[C@H](C)CN([C@@H](C)CO)C(=O)c2cc(NC(=O)Nc3cccc4ccccc34)ccc2O1 | 10[25 µM]
CCS(=O)(=O)N1[C@H](C#N)[C@@H](c2ccc(C#Cc3ccccc3F)cc2)[C@H]1CO | -13[25 µM]
C[C@@H]1CCCCO[C@H](CN(C)C(=O)Cc2ccccc2)[C@H](C)CN([C@H](C)CO)C(=O)c2cc(NS(C)(=O)=O)ccc2O1 | 1[25 µM]
COc1ccc2c3c(n(C)c2c1)[C@H](CO)N(C(C)=O)CC31CCN(C(=O)Nc2ccccc2F)CC1 | 12[25 µM]
CC(=O)N(C)C[C@@H]1Oc2ccc(N)cc2C(=O)N(C)C[C@H]1C | 5
O=C(O)c1ccc([N+](=O)[O-])cc1 | 6
Cc1noc(C)c1NC(=O)N1C[C@H](O)COC[C@H]2O[C@@H](CC(=O)N[C@H]3CCN(Cc4ccccc4)C3)CC[C@@H]21 | -2[25 µM]
Cc1ccc(O)c(N=Nc2ccccc2)n1 | 55*[25 µM]
COc1ccc(C[C@H]2CCn3nncc3COC[C@@H](CC(C)C)NC2=O)cc1 | -21[25 µM]
Cc1ccnc(NC(c2cccnc2)c2ccc3cccnc3c2O)c1 (stereo not drawn) | -33
O=C(c1ccccn1)N1C[C@@H]2[C@H](c3ccccc31)[C@@H](CO)N2C(=O)C1CC1 | -6
c1ccc(-c2nccc(-c3ccc4c(c3)OCO4)n2)cc1 | -88
C[C@H](CO)N1C[C@H](C)[C@H](CN(C)C(=O)c2ccncc2)OCCCC[C@H](C)Oc2ccc(NS(=O)(=O)c3cccs3)cc2C1=O | -12[25 µM]
C/C=C/c1ccc([C@H]2[C@H](CO)N(C(=O)CC)[C@H]2CNC(=O)CC2CC2)cc1 | 4
CCNC(=O)[C@H]1[C@H](CO)[C@H]2Cn3c(ccc(-c4ccccc4F)c3=O)[C@@H]1N2C(=O)CC | -6[25 µM]
Cc1ccc(-c2cc(C(=O)N3CC(C)OC(C)C3)c3ccccc3n2)o1 (stereo not drawn) | 114*
CC(C)NC(=O)N1[C@H](C#N)[C@@H](c2ccc(C#CC3CCCCC3)cc2)[C@H]1CO | 2
O=C(C1CCC1)N1CCc2cc(S(=O)(=O)N3CCCCC3)ccc21 | +
COc1ccc2c3c([nH]c2c1)[C@H](CO)N(C(=O)CN1CCOCC1)CC31CCN(CC2CCCC2)CC1 | -11[25 µM]
O=C1CCN(Cc2ccc(Cl)cc2Cl)C(=O)N1 | 6
Cc1nn(-c2ccccc2)nc1-c1nnc(-c2cccc3ccccc23)o1 | -2
O=C(NCCc1ccccc1)c1cccc(N2CCCC2=O)c1 | 71*
C[C@@H]1C/C=C/C[C@H](c2ccc3c(c2)OCO3)NC(=O)[C@@H](C)N(C)C(=O)c2ccccc2O1 | 9
COc1ccc(C=C(C(C)=O)C(=O)c2ccccc2)cc1 | 3
SMILES | BL2 CD40 inh
CC[C@@H]1C/C=C\C[C@H](C(C)C)NC(=O)CCC(=O)N1 | -2[25 µM]
O=C(O)c1cc2ccccc2c2c1C(=O)c1ccccc1-2 | 7
N#C[C@H]1[C@H](c2ccccc2-c2cccc(F)c2)[C@@H](CO)N1C(=O)NC1CCCC1 | 9
Cc1cc(C)c2c(N)c(C(=O)NC3CC3)sc2n1 | -5
O=S(=O)(CCSc1ccccn1)c1nc2ccccc2s1 | 59*
O=C(C[C@@H]1CC[C@@H]2[C@H](COC[C@H](O)CN2C(=O)c2ccc3c(c2)OCO3)O1)NC1CCC1 | -1[25 µM]
Cc1sc2ncnc(Sc3nnnn3-c3ccccc3)c2c1C | 47*
N#C[C@H]1N[C@H](CO)[C@H]1c1ccc(C#CC2CCCC2)cc1 | 62*
Cc1nc2ccccn2c(=O)c1CCN1CCC(C(=O)c2ccc(F)cc2)CC1 | 5
O=C(Nc1cccc(Cl)c1)N1C[C@H]2[C@@H](c3ccccc31)[C@@H](CO)N2C(=O)C1CCCC1 | 5[25 µM]
CC(C)C1C(=O)N(S(C)(=O)=O)[C@@H]2CCN(C(=O)/C=C/CN3CCCCC3)[C@@H]12 (stereo partly drawn) | -5[25 µM]
COc1ccc(S(=O)(=O)N(C)C[C@@H]2Oc3ccc(NC(=O)Nc4ccc(C(F)(F)F)cc4)cc3C(=O)N([C@@H](C)CO)C[C@@H]2C)cc1 | 77*[25 µM]
